Reference: publication PMC7862700, “An all-to-all approach to the identification of sequence-specific readers for epigenetic DNA modifications on cytosine”

Legend:
Assay in all cases: DAPPL (digital affinity profiling via proximity ligation, sequencing); 10 mM Tris-HCl pH 7.5, 50 mM NaCl, 1 mM DTT, 4% glycerol, room temperature, 30 min; GST-TFs on glutathione beads, 16-mer random dsDNA library, 0.1% formaldehyde crosslink after washing; high values mean tight binding
[1] = target: T1, FEV (Homo sapiens, UniProt Q99581 1-238); conditions: protein: recombinant; tags: N-terminal GST; dsDNA, one strand shown
T1 sequence: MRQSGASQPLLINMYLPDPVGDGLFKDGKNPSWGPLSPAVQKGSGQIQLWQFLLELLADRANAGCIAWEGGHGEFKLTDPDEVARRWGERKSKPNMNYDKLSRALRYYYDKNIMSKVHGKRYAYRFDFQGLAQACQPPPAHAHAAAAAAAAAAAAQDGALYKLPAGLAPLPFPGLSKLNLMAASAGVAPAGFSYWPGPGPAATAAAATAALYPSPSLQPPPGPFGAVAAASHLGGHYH
Method in brief: (§1)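 The binding signal reported is, for every hexamer, its read frequency for a factor over its read frequency for the tag-only sample. Reads came from pools of yeast-expressed, GST-fused human transcription factors on glutathione beads, barcoded with DNA and mixed with that sample, which were incubated with 200 nmole of a random double-stranded 16-mer DNA library in Tris/NaCl/DTT/glycerol buffer at room temperature for 30 min. After washing, the pools were crosslinked with 0.1% formaldehyde, proximity-ligated with BsaI/T4 ligase for 1 h at 37 °C, PCR-amplified and sequenced on an Illumina NextSeq500.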

[2] = target: ETV5 (Homo sapiens, UniProt P41161 1-510); conditions: protein: recombinant; tags: N-terminal GST; dsDNA, one strand shown
Sequence of ETV5 (P41161 whole entry): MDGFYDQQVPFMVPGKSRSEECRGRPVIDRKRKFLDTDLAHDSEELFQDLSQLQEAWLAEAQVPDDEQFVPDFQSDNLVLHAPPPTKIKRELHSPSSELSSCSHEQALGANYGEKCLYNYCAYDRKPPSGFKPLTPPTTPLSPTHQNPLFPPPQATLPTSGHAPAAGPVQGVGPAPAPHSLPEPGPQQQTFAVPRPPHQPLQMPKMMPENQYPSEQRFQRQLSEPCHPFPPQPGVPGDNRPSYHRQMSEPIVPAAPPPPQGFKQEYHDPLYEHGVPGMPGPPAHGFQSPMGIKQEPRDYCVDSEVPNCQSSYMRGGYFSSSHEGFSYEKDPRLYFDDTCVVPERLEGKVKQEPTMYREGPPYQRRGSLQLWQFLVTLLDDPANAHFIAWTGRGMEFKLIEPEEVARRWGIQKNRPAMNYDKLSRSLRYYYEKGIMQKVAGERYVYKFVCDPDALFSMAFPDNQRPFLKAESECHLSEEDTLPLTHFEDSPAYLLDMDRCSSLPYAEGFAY
Method in brief: as §1

[3] = target: HSF1 (Homo sapiens, UniProt Q00613 1-529); conditions: protein: recombinant; tags: N-terminal GST; chain copies: 3; dsDNA, one strand shown
Sequence of HSF1 (Q00613 whole entry): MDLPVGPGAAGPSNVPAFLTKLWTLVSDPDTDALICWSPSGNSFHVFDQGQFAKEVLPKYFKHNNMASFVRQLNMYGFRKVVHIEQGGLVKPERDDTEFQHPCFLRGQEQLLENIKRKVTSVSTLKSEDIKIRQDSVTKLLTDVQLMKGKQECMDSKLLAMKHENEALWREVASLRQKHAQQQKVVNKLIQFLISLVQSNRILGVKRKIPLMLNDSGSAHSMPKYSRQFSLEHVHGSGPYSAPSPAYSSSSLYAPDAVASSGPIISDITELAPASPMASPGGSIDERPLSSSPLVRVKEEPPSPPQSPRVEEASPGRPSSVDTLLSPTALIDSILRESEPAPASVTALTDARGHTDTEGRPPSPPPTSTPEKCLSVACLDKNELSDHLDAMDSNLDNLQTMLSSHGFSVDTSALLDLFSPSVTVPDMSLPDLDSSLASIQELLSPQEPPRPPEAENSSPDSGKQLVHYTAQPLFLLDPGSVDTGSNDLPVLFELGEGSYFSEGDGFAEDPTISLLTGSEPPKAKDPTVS
Method in brief: as §1

[4] = target: T2, SPIC (Homo sapiens, UniProt Q8N5J4 1-248); conditions: protein: recombinant; tags: N-terminal GST; dsDNA, one strand shown
T2 sequence: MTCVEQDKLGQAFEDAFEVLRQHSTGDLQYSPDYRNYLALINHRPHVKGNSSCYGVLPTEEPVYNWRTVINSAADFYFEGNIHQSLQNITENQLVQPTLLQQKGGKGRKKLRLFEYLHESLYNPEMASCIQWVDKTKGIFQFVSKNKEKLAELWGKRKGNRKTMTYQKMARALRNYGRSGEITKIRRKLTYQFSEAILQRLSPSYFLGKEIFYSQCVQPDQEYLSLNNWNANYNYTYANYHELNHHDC
Method in brief: as §1

[5] = target: ELF4 (Homo sapiens, UniProt Q99607 1-663); conditions: protein: recombinant; tags: N-terminal GST; dsDNA, one strand shown
Sequence of ELF4 (Q99607 whole entry): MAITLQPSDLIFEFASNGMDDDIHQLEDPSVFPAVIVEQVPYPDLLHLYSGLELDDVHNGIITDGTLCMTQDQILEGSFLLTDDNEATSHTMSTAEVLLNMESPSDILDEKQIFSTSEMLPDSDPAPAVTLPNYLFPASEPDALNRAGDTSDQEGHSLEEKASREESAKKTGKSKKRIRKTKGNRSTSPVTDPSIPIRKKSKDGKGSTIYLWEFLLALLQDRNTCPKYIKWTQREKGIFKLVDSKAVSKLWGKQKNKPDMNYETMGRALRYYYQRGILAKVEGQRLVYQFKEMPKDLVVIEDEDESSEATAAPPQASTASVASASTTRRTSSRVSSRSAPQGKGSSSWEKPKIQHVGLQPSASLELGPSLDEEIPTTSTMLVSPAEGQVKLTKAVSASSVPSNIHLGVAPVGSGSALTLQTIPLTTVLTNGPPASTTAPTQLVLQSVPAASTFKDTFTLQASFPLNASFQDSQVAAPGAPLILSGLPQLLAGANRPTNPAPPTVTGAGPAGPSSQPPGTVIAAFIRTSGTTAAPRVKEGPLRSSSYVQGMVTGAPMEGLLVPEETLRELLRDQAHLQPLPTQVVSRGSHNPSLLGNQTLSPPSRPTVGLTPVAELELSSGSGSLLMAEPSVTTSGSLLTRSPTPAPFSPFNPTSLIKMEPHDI
Method in brief: as §1

[6] = target: T3, ELK4 (Homo sapiens, UniProt P28324-2 1-405); conditions: protein: recombinant; tags: N-terminal GST; dsDNA, one strand shown
T3 sequence: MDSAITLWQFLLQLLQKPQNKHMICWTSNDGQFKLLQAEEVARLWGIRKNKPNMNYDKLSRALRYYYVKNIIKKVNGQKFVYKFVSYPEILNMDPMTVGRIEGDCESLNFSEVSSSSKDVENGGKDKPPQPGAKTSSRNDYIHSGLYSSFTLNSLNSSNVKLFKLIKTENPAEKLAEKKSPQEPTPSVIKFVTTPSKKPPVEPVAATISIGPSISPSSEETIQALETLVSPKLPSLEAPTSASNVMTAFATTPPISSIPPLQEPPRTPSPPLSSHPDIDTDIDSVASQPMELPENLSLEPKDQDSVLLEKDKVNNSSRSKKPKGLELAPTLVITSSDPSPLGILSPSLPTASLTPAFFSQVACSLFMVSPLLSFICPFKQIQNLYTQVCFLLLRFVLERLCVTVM
Method in brief: as §1

[7] = target: T4, ETV2 (Homo sapiens, UniProt O00321 1-342); conditions: protein: recombinant; tags: N-terminal GST; dsDNA, one strand shown
T4 sequence: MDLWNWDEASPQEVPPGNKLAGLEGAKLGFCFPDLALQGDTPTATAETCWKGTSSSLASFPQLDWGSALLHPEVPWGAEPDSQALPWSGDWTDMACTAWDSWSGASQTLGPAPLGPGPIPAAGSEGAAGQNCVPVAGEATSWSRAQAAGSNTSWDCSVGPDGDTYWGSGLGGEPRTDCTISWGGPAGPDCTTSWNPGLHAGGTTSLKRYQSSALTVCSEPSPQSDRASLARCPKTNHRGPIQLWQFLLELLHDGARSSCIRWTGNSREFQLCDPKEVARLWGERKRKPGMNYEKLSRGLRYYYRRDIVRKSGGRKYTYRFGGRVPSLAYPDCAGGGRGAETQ
Method in brief: as §1

[8] = target: T5, ELF3 (Homo sapiens, UniProt P78545 1-371); conditions: protein: recombinant; tags: N-terminal GST; dsDNA, one strand shown
T5 sequence: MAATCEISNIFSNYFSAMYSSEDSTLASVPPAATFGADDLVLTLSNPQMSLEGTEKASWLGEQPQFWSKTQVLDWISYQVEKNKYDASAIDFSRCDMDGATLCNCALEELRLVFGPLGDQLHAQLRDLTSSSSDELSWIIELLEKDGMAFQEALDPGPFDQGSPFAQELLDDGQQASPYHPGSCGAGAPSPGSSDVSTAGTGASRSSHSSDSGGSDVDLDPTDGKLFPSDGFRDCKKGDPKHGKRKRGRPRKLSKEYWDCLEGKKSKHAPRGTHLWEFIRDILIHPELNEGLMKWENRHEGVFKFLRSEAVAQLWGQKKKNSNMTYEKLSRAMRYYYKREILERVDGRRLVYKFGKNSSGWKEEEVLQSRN
Method in brief: as §1

[9] = target: CRX (Homo sapiens, UniProt O43186 1-299); conditions: protein: recombinant; tags: N-terminal GST; dsDNA, one strand shown
Sequence of CRX (O43186 whole entry): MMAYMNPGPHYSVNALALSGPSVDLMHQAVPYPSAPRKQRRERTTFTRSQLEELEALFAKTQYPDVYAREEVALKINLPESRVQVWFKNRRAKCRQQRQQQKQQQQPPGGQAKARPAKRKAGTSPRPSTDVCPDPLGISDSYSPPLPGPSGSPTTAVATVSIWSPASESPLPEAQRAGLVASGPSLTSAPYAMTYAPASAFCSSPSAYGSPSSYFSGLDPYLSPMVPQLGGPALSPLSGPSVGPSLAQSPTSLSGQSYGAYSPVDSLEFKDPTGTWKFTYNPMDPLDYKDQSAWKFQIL
Method in brief: as §1

[10] = target: ETV1 (Homo sapiens, UniProt P50549 1-477); conditions: protein: recombinant; tags: N-terminal GST; dsDNA, one strand shown
Sequence of ETV1 (P50549 whole entry): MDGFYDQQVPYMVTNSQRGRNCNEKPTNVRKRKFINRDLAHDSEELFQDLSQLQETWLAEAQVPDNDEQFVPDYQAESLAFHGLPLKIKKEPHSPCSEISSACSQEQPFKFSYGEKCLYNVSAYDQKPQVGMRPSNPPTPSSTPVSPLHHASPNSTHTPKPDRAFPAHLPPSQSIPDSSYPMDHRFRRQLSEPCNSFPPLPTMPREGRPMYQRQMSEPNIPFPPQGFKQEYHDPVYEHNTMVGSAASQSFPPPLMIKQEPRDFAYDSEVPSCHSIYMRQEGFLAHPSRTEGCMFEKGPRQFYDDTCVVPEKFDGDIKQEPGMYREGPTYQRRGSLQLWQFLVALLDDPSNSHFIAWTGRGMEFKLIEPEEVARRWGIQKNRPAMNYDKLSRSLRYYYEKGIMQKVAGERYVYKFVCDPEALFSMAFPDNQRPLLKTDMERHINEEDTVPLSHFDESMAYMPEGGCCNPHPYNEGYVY
Method in brief: as §1

[11] = target: T6, ERF (Homo sapiens, UniProt P50548 1-548); conditions: protein: recombinant; tags: N-terminal GST; dsDNA, one strand shown
T6 sequence: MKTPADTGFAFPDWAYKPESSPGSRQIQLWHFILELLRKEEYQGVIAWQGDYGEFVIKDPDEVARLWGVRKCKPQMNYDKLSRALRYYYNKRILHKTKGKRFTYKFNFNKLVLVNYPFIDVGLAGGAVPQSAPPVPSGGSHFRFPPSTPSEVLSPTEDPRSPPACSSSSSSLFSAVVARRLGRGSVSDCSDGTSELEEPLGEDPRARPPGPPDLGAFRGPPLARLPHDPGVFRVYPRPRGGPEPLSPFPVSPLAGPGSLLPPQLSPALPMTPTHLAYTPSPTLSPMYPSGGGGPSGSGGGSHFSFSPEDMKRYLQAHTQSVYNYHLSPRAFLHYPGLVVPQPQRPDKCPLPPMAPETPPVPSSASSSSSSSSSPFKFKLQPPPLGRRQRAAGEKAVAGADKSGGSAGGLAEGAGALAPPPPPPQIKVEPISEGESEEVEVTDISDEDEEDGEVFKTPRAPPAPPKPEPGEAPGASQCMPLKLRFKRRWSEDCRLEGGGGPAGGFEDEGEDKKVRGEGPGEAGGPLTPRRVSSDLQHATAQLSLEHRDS
Method in brief: as §1

[12] = target: T7, ETV3L (Homo sapiens, UniProt Q6ZN32 1-361); conditions: protein: recombinant; tags: N-terminal GST; dsDNA, one strand shown
T7 sequence: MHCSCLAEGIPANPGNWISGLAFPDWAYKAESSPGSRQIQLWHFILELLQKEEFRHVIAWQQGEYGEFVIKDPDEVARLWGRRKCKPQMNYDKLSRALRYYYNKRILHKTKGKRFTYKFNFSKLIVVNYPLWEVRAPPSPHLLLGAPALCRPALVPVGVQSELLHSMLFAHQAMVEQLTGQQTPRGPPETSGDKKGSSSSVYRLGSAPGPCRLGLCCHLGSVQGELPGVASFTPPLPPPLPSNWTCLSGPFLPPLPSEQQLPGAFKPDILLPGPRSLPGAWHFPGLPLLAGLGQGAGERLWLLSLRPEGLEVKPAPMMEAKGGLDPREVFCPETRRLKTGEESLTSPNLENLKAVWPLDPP
Method in brief: as §1

[13] = target: T8, ETS2 (Homo sapiens, UniProt P15036 1-469); conditions: protein: recombinant; tags: N-terminal GST; dsDNA, one strand shown
T8 sequence: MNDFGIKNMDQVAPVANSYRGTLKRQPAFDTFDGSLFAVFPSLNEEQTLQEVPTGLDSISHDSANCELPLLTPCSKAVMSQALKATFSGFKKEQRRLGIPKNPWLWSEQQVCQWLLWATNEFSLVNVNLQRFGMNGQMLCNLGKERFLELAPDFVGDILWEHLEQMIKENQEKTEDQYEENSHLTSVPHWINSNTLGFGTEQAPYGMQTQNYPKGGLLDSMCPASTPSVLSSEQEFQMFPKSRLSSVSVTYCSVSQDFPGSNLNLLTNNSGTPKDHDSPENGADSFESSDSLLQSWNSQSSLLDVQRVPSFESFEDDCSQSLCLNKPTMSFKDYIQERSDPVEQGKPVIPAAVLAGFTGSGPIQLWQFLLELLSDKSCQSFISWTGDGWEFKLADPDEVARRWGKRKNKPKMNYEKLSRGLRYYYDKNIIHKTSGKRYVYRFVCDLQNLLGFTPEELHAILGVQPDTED
Method in brief: as §1

[14] = target: T9, SPDEF (Homo sapiens, UniProt O95238 1-335); conditions: protein: recombinant; tags: N-terminal GST; dsDNA, one strand shown
T9 sequence: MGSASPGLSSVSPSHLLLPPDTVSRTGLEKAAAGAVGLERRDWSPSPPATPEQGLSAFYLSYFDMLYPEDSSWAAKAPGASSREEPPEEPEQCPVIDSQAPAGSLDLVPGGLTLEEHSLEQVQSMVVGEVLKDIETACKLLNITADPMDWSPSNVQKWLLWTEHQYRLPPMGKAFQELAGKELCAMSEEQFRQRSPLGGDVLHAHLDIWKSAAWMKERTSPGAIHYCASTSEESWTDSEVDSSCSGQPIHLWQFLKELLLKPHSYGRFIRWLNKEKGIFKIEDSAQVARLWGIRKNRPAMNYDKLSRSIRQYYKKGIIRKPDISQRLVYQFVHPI
Method in brief: as §1

[15] = target: T10, ETV7 (Homo sapiens, UniProt Q9Y603 1-341); conditions: protein: recombinant; tags: N-terminal GST; dsDNA, one strand shown
T10 sequence: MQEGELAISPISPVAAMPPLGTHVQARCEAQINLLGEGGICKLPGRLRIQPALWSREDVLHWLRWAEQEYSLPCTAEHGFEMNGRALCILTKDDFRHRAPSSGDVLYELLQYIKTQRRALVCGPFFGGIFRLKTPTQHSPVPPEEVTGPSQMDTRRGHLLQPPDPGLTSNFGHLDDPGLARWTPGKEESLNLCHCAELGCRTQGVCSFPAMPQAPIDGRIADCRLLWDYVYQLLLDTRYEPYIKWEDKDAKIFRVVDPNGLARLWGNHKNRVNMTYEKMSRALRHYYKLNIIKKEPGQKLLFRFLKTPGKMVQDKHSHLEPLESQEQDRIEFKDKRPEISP
Method in brief: as §1

[16] = target: T11, ELF5 (Homo sapiens, UniProt Q9UKW6-2 1-255); conditions: protein: recombinant; tags: N-terminal GST; dsDNA, one strand shown
T11 sequence: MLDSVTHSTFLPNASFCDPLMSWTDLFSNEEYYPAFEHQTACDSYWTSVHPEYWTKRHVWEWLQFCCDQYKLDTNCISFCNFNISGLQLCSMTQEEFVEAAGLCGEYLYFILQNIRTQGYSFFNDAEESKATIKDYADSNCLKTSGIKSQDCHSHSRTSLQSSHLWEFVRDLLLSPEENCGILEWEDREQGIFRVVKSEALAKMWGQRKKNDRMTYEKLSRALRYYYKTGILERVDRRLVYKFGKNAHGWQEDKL
Method in brief: as §1

[17] = target: T12, ETV3 (Homo sapiens, UniProt P41162-2 1-143); conditions: protein: recombinant; tags: N-terminal GST; dsDNA, one strand shown
T12 sequence: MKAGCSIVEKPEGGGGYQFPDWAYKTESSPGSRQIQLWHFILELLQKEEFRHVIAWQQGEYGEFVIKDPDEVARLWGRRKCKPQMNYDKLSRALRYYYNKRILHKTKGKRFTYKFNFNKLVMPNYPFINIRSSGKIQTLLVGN
Method in brief: as §1

[18] = target: ETV6 (Homo sapiens, UniProt P41212 1-452); conditions: protein: recombinant; tags: N-terminal GST; dsDNA, one strand shown
Sequence of ETV6 (P41212 whole entry): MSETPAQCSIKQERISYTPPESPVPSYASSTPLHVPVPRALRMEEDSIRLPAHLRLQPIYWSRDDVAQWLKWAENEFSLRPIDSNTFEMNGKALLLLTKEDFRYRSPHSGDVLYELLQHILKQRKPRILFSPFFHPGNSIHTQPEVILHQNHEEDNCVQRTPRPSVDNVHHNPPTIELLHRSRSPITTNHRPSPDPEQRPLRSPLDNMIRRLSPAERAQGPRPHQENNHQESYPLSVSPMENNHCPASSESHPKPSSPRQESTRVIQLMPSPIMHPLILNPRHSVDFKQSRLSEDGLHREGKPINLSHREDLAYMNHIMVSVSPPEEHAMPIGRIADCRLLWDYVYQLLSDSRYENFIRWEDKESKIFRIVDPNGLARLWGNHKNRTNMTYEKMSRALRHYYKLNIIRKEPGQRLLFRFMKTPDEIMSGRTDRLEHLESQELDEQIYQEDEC
Method in brief: as §1

AAACAT was tested, and the binding signal [1] was 1.45 fold enrichment (6-mer frequency, TF over GST control), the binding signal [2] was 1.57 fold enrichment (6-mer frequency, TF over GST control) and the binding signal [3] was 1.48 fold enrichment (6-mer frequency, TF over GST control). The binding signal [4] was 1.53 fold enrichment (6-mer frequency, TF over GST control), the binding signal [5] was 1.53 fold enrichment (6-mer frequency, TF over GST control) and the binding signal [6] was 1.49 fold enrichment (6-mer frequency, TF over GST control). For the same sequence, the binding signal [7] was 1.53 fold enrichment (6-mer frequency, TF over GST control), the binding signal [8] was 1.53 fold enrichment (6-mer frequency, TF over GST control) and the binding signal [9] was 1.32 fold enrichment (6-mer frequency, TF over GST control). For the same sequence, the binding signal [10] was 1.43 fold enrichment (6-mer frequency, TF over GST control), the binding signal [11] was 1.45 fold enrichment (6-mer frequency, TF over GST control) and the binding signal [12] was 1.46 fold enrichment (6-mer frequency, TF over GST control). The binding signal [13] was 1.48 fold enrichment (6-mer frequency, TF over GST control), the binding signal [14] was 1.51 fold enrichment (6-mer frequency, TF over GST control) and the binding signal [15] was 1.44 fold enrichment (6-mer frequency, TF over GST control). The binding signal [16] was 1.51 fold enrichment (6-mer frequency, TF over GST control), the binding signal [17] was 1.48 fold enrichment (6-mer frequency, TF over GST control) and the binding signal [18] was 1.52 fold enrichment (6-mer frequency, TF over GST control).
